Measured values reported in PubChem BioAssay (NCATS).
Results filed as inconclusive are left out. The source made the active and inactive calls. Unless noted, the call rests on the fitted dose curve; in most records, active means well fitted curve in the direction sought with a large enough effect; inconclusive means small, poorly fitted or top-dose-only effect, or another doubt; inactive means no such curve, though single readings can be large; an effect the other way counts as inactive or inconclusive.

Legend:
[1] = qHTS to identify inhibitors of the type 1 interferon - major histocompatibility complex class I in skeletal muscle: primary screen against the NCATS LOPAC collection (AID 1347405);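 further: lytic HiBiT luminescence reporting HLA-B protein level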
Procedure, shortened: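 First, engineered myoblasts carrying HLA-B-HiBiT were seeded in medium lacking dexamethasone with 4 ng/ml IFN-beta. After 1 hr, compounds were pinned in (top 46 uM final, 7 points). After 24 hrs at 37 C, luminescence was measured following 10 min lysis.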

[2] = qHTS to identify inhibitors of the type 1 interferon - major histocompatibility complex class I in skeletal muscle: primary screen against the NCATS Pharmaceutical Collection (AID 1347407);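 further: luminescence of HiBiT knocked into endogenous HLA-B as interferon-induced MHC class I level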
Procedure, shortened: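 Immortalized human myoblasts (C25cl48) with HiBiT knocked into endogenous HLA-B*08:01 were stimulated with 4 ng/ml IFN-beta and treated with compounds (8-point, 1:5, top 46 uM final) for 24 h at 37 C; HiBiT lytic luminescence read.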

[3] = qHTS for inhibitors of adenylyl cyclases using a fission yeast platform: a pilot screen against the NCATS LOPAC library (AID 1347410)
Procedure, shortened: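 S. pombe CHP2027 (AC9-GNAS-PDE4D2) carrying a PKA-repressed fbp1-GFP reporter was exposed to LOPAC compounds (final up to 57 µM) for 18 h at 30C in the dark, in EMM with histidine, lysine and uracil; GFP gain-of-signal read by laser scanning cytometry.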

[4] = qHTS to identify inhibitors of the type 1 interferon - major histocompatibility complex class I in skeletal muscle: primary screen against the NCATS Mechanism Interrogation Plate v5.0 (MIPE) Libary (AID 1347411); further: nearly all actives have a fitted effect of over 65% in size
Procedure, shortened: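 Seed engineered human myoblasts (HLA-B HiBit) in medium without dexamethasone containing 4 ng/ml IFN-beta; after 1 hr add compound titrations (top 46 uM final). Incubate 24 hrs at 37 C, lyse 10 min with HiBiT reagent, read luminescence.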

[5] = biological target: Protein phosphatase 1D (Homo sapiens) (UniProt O15297); assay: RapidFire Mass Spectrometry qHTS Assay for Modulators of WT P53-Induced Phosphatase 1 (WIP1) (AID 1347424);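 further: amount of dephosphorylated VEPPL-S-QETFS peptide product formed by WIP1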; further: potency means the concentration at half of the fitted maximal effect
Procedure, shortened: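 RapidFire mass spectrometry measured dephosphorylated peptide after 5 min room-temperature reaction of 2 uM VEPPL-pS-QETFS with 10 nM WIP1 (50 mM Tris-HCl pH 7.5, 30 mM MgCl2, 0.1 mM EGTA, BSA), following 1 hr compound preincubation; 1 uM isotope-labelled product standard.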

[6] = biological target: Protein phosphatase 1D (Homo sapiens) (UniProt O15297); assay: Rhodamine-PBP qHTS Assay for Modulators of WT P53-Induced Phosphatase 1 (WIP1) (AID 1347425)
Procedure, shortened: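 5 nM WIP1 + 10 uM Rh-PBP, 50 mM Tris pH 7.5, 30 mM MgCl2, 1 mM TCEP, 0.1 mM EGTA, BSA; cpds pinned, 1 hr RT; + 10 uM phosphopeptide; fluorescence 1-min reads x 11 min; delta = f1 - f0.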

[7] = Validation qHTS assay for inhibitors of Activation Induced Cytidine Deaminase (AID): UDG Counterscreen signal (AID 1347427)
Procedure, shortened: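 Fluorescence at 560 nm excitation, 665 nm emission reports UDG signal after 250 mM NaOH (2x) addition and 30 min. Enzymes (AID 1 uM, UDG 2 U/mL, at 4/3x) preincubated 10 min with compound, then 4 h with 4x 250 nM DJC20/DJC23 substrate at room temperature.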

[8] = biological target: Single-stranded DNA cytosine deaminase (Homo sapiens) (UniProt Q9GZX7); assay: Validation qHTS assay for inhibitors of Activation Induced Cytidine Deaminase (AID): AID signal (AID 1347429)
Procedure, shortened: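 Steps: dispense AID with UDG; pin-transfer compound up to 114 uM final; add DJC20/DJC23 substrate and hold 4 hr at room temperature; add NaOH, hold 30 min; read FRET signal (540/590 nm).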

[9] = Primary qHTS for inhibitors of SARS-S pseudo-typed particle cell entry (AID 1479145; calls by dose curve; further: nearly all actives have a fitted effect of over 45% in size)
[10] = Primary qHTS for Huh7 cytotoxicity: counterscreen for inhibitors of MERS-S pseudotyped particle cell entry (AID 1479147; calls by dose curve)
[11] = Primary qHTS for inhibitors of MERS-S pseudo-typed particle cell entry (AID 1479149; calls by dose curve; further: nearly all actives have a fitted effect of over 60% in size)
[12] = Primary qHTS for Vero E6 cytotoxicity: counterscreen for inhibitors of SARS-S pseudo-typed particle cell entry (AID 1479150; calls by dose curve)
[13] = Primary qHTS for inhibitors of La Crosse Virus (LACV) - induced cell death in SH-SY5Y cells (AID 1508616);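 further: top concentration of the series differs between compounds; higher means more rescue of cells from virus-induced death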
Procedure, shortened: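 SH-SY5Y, 6000 cells/well; cpd via pin tool in DMSO; LACV 0.01 MOI; 6 d 37C 5% CO2; ATPLite, 5 min RT; luminescence normalized to ±virus DMSO controls.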

[14] = biological target: Calcium and integrin-binding protein 1 (Homo sapiens) (UniProt Q99828); assay: Validation qHTS for Identification of Calcium Integrin Binding protein 1 (CIB1) Competitor (AID 1508618)
Procedure, shortened: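 Displacement of FITC-alphaIIb peptide (100 nM) from CIB1-GST (1 uM) is monitored by polarization in quantitative HTS format; buffer carries 5 mM CaCl2 and 125 mM NaCl at pH 7.4, incubations are at room temperature.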

[15] = biological target: Calcium and integrin-binding protein 1 (Homo sapiens) (UniProt Q99828); assay: Primary qHTS for Identification of Calcium Integrin Binding Protein 1 (CIB1) Competitor (AID 1508620);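 further: GST tagged CIB1 binding a fluorescein labelled alphaIIb integrin peptide tracer; top concentration of the series differs between compounds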
Procedure, shortened: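 CIB1-GST (1 uM final) and compound incubated 15 min at room temperature before adding FITC-alphaIIb peptide tracer (100 nM final). Competition for binding read by fluorescence polarization (ex 480, em 540) after another 15 min at room temperature.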

[16] = Counterscreen qHTS for small molecule stabilizers of the endoplasmic reticulum resident proteome: GLuc-NoTag assay (AID 1508627); further: series mostly up to about 76 µM
Procedure, shortened: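 Counterscreen line: SH-SY5Y-GLuc-NoTag cells, treated with compound 19 hr before a 4 hr, 100 nM thapsigargin calcium depletion. Secreted Gaussia luciferase in the medium was measured by luminescence after coelenterazine was added (0.07x final), with cells unlysed.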

[17] = Confirmatory qHTS for small molecule stabilizers of the endoplasmic reticulum resident proteome: Secreted ER Calcium Modulated Protein (SERCaMP) assay (AID 1508628); further: series mostly up to about 76 µM; nearly all actives have a fitted effect of over 40% in size
Procedure, shortened: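 Reporter secretion upon ER calcium depletion (100 nM thapsigargin, 4 h, 37C) is measured as medium luminescence with coelenterazine, after 16 h compound pretreatment of SH-SY5Y-GLuc-SERCaMP cells; primary at three concentrations up to 38.3 uM, follow-up at 11 (up to 76.6 uM).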

Measured: Potency

Chain of Protein phosphatase 1D (Homo sapiens) (O15297 whole entry, looked up): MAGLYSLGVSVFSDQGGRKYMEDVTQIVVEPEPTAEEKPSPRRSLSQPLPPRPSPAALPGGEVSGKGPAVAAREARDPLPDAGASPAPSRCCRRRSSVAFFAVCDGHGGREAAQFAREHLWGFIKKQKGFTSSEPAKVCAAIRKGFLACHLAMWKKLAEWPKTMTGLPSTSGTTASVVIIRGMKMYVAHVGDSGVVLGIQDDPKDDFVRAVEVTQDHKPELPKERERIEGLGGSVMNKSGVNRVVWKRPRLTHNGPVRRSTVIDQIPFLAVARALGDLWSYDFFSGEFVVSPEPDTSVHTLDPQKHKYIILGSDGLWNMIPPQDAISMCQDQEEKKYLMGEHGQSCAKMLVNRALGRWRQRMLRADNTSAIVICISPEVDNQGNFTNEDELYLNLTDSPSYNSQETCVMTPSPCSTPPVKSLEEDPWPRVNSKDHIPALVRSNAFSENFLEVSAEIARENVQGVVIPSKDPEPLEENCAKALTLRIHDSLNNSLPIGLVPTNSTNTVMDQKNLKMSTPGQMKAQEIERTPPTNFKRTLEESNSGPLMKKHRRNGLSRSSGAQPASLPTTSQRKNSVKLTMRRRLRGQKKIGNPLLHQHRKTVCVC
Chain of Calcium and integrin-binding protein 1 (Homo sapiens) (Q99828 whole entry, looked up): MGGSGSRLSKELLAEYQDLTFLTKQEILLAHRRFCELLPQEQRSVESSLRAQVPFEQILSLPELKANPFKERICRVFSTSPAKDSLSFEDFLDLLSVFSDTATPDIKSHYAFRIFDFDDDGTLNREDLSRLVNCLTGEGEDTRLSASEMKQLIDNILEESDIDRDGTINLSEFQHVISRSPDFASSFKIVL
Chain of Single-stranded DNA cytosine deaminase (Homo sapiens) (Q9GZX7 whole entry, looked up): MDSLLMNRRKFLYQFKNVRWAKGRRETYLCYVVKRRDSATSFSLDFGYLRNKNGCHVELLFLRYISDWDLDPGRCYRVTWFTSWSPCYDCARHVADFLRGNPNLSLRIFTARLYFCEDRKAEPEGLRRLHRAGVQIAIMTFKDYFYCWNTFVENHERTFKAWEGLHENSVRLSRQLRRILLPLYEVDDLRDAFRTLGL

CCC1(c2ccc(N)cc2)CCC(=O)NC1=O (stereo not given)
inactive: [1] | [2] | [3] | [4] | [5] | [6] | [7] | [8] | [9] | [10] | [11] | [12] | [13] | [14] | [15]

C=C(C)[C@H]1CN[C@H](C(=O)O)[C@H]1CC(=O)O
inactive: [1] | [2] | [3] | [5] | [6] | [7] | [8] | [9] | [10] | [11] | [12] | [13] | [14] | [15]

NC(=O)c1cc([N+](=O)[O-])cc([N+](=O)[O-])c1
inactive: [2] | [5] | [6] | [9] | [10] | [11] | [12] | [13] | [15]

Nc1ccc([As](=O)(O)O)cc1
inactive: [2] | [5] | [6] | [9] | [10] | [11] | [12] | [13] | [15]

NCCc1ccc(O)cc1
inactive: [1] | [2] | [3] | [5] | [6] | [7] | [8] | [13] | [14]

CC(C)=CC1C(C(=O)OCN2C(=O)C3=C(CCCC3)C2=O)C1(C)C (stereo not given)
inactive: [2] | [5] | [6]

Clc1ccc(C(c2ccc(Cl)cc2)C(Cl)(Cl)Cl)cc1
inactive: [2] | [5] | [6] | [9] | [10] | [11] | [12] | [13] | [15]

CC(C)N(CCC(C(N)=O)(c1ccccc1)c1ccccn1)C(C)C (stereo not given)
inactive: [1] | [2] | [3] | [5] | [7] | [8] | [10] | [11] | [12] | [13] | [14]

CC(C)(C)NCC(O)c1ccccc1Cl (stereo not given)
inactive: [1] | [2] | [3] | [5] | [7] | [8] | [9] | [10] | [11] | [12] | [13] | [14] | [15]

O=[N+]([O-])O[C@H]1CO[C@H]2[C@@H]1OC[C@H]2O[N+](=O)[O-]
inactive: [2] | [5] | [6] | [9] | [10] | [11] | [12] | [13]

CCc1cc2c(s1)-n1c(C)nnc1CN=C2c1ccccc1Cl
inactive: [2] | [5] | [6] | [9] | [10] | [11] | [12] | [13] | [15]

CN1C(=O)CCS(=O)(=O)C1c1ccc(Cl)cc1 (stereo not given)
inactive: [1] | [2] | [3] | [4] | [5] | [7] | [8] | [9] | [10] | [12] | [13] | [14] | [15]

O=c1[nH]oc2c1CCNC2
inactive: [1] | [2] | [5] | [6] | [7] | [8] | [13] | [14] | [15]

Oc1ccc(Cl)cc1
inactive: [2] | [5] | [6] | [9] | [10] | [11] | [12] | [13]

CC(C(=O)c1ccccc1)N(C)C (stereo not given)
inactive: [2] | [5] | [6] | [13] | [15]

CCN[C@H](C)Cc1cccc(C(F)(F)F)c1
inactive: [2] | [5] | [6] | [13]

C[C@]12CC[C@@H]3c4ccc(OC(=O)N(CCCl)CCCl)cc4CC[C@H]3[C@@H]1CC[C@@H]2O
inactive: [2] | [5] | [9] | [10] | [11] | [12] | [13]

c1ccc(CN2CCNCC2)cc1
inactive: [2] | [5] | [6] | [13] | [15]

CCCCCCC(=O)CCCCCC/C=C/C[C@@H](O)[C@H](O)[C@@](N)(CO)C(=O)O
inactive: [2] | [5] | [6] | [13] | [15]

C[C@]12CCC(=O)C=C1CC[C@@H]1[C@H]3CC[C@](C)(O)[C@@]3(C)CC[C@@H]12
inactive: [2] | [5] | [6] | [13]

CC(=O)C1CCOC1=O (stereo not given)
inactive: [2] | [5] | [6] | [13] | [15]

CCC(CC)(CNC(=O)CCCO)c1cccc(OC)c1
inactive: [2] | [5] | [6] | [10] | [11] | [13]

NNc1ccccc1
inactive: [2] | [5] | [6] | [13] | [15] | [16] | [17]

O=C(Nc1ccc(Br)cc1)c1cc(Br)cc(Br)c1O
inactive: [2] | [6] | [13] | [15]
active: [5] 3.16 µM

CCC(C)(C)c1ccc(O)cc1
inactive: [2] | [5] | [6] | [13]

COP(=S)(OC)Oc1ccc(SC)c(C)c1
inactive: [2] | [5] | [9] | [10] | [11] | [12] | [13] | [15]

C[C@@H]1CC2=CC(=O)CC[C@@H]2[C@H]2CC[C@@]3(C)[C@@H](CC[C@]3(C)O)[C@@H]21
inactive: [2] | [5] | [6] | [10] | [12] | [13]

CCN(CC)CCc1c[nH]c2ccccc12
inactive: [2] | [5] | [6] | [13] | [15]

[N-]=[N+]=CC(=O)OC[C@H](N)C(=O)O
inactive: [2] | [5] | [6] | [13]

CNCC(=O)c1ccc(O)c(O)c1
inactive: [2] | [5] | [6] | [13] | [15] | [17]
